Screening data: PubChem, Broad Institute
Tgondii IFNg: T. gondii growth inhibition with IFN-gamma, primary screen, cell-based. Toxoplasma gondii growth in IFN-gamma-treated host cells; stronger effect = lower value. activity change, negative = inhibition, % (concentration not given with the values). 3.8% of 69,000 active. AID 1259416, 2018; in the data active = activity change below about -70%, passing the limit was not always enough;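 note: host cells are HeLa cells infected with Toxoplasma gondii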
Of the large screens only hits and unclear results are named; the others gave an inactive call; ! = repeats disagree. The sample as a whole holds a higher share of hits than the screen did.

CCOCC1CN(Cc2cc(C)on2)Cc2ncn(CC3CC3)c21 (stereo not drawn)	none
CCOc1ccccc1Nc1nc(-c2nnc(-c3cccc(C)c3)o2)nc2ccccc12	none
COc1ccc(C#Cc2cccc(-c3nc(C(=O)Nc4ccc(-c5ccccc5)cc4)cc4c3[C@@H](CCO)N(S(=O)C(C)(C)C)C4)c2)cc1OC (stereo partly drawn)	Tgondii IFNg -71
COc1cccc(C(=O)NCCc2csc(-c3cccc(C)c3)n2)c1	none
CCN(C(=O)c1cccc(C#CC(C)(C)O)c1)C1CCOC(C)(C)C1 (stereo not drawn)	none
COc1ccc(-n2c(CCN)n[nH]c2=O)cc1OC	none
Cc1ccc2c(c1)CCCN2CCn1c(=O)[nH]c2ccc(C)cc2c1=O	Tgondii IFNg -82
COc1ccc(-c2nc(NCCN3CCN(c4ccc(OC)cc4)CC3)c3ccccc3n2)cc1	none
CCCC(=O)Nc1ccc2c(c1)C(=O)N(C)C[C@@H](OC)[C@@H](C)CN(Cc1ccc(F)cc1)[C@@H](C)CO2	none
C[C@@H]1CN([C@H](C)CO)C(=O)c2cccc(NC(=O)Nc3ccc(F)cc3)c2O[C@@H]1CN(C)S(=O)(=O)c1ccc(Cl)cc1	none
CCC1c2cccn2CCN1C(=O)c1cccc(NCc2cccnc2)c1C (stereo not drawn)	none
Cc1ncc(-c2ccnc(Nc3ccc(S(C)(=O)=O)cc3)n2)n1C(C)C	Tgondii IFNg -77
CO[C@H]1CN(C(=O)c2cc3ccccc3[nH]2)CC[C@H]1N	none
COc1ccc2c3c(n(C)c2c1)[C@H](CO)NCC31CN(CC2CCOCC2)C1	none
COc1cccc(CNC(=O)c2nc(Nc3ccc(C)cc3)c3ccccc3n2)c1	Tgondii IFNg -101.0
COc1ccc(C[C@H]2CCn3cc(nn3)COC[C@@H](c3ccccc3)NC2=O)cc1	none
CNC(=O)c1cccc2cc(Oc3ccnc4cc(OCC5(N)CC5)c(OC)cc34)ccc12	none
CCOC(=O)c1nc(N(C)c2ccccc2C)c2ccccc2n1	none
CCC(CC)n1ncc(C)c1NC(=O)Cc1ccc2c(c1)NC(=O)CO2	none
Cc1ccc(F)c(NC(=O)Nc2ccc(-c3cccc4[nH]nc(N)c34)cc2)c1	Tgondii IFNg -75
COc1ccccc1N1CCN(C(=O)Nc2ccc(F)cc2)CC1	none
CC1=C(C(=O)NCCCN2CCC(N3CCCCC3)CC2)C2(CCCCC2)OC1=O	none
Cc1cccc(N2C(=O)c3cccc4c(N5CCNCC5)ccc(c34)C2=O)c1	none
Oc1cc(O)cc(O)c1	none
NC(=O)COc1cccc(C(=O)N2C[C@H]3CC=CC[C@H]3C2)c1	none
Cc1cccc(NC(=O)Nc2ccc(C)c(Cl)c2)n1	none
CCSc1ccc2c(c1)N(CCCN1CCN(C)CC1)c1ccccc1S2	Tgondii IFNg -78
COCCN1C(=O)CCc2cc(NS(=O)(=O)c3cc(C)c(C)cc3C)ccc21	none
COc1cc2c(c(OC)c1OC)-c1c(cc3c(c1OC)OCO3)C[C@H](C)[C@@H](C)C2	none
NCC(O)(CS(=O)(=O)O)c1ccc(Cl)cc1 (stereo not drawn)	none
CO[C@@H]1CC[C@H]2CCOc3c(C#N)cccc3C(=O)N(C)C[C@H](c3ccccc3)CC(=O)N(C)C[C@H]1O2	none
COc1cc2nccc(Oc3ccc(NC(=O)Nc4ccc(F)cc4F)c(F)c3)c2cc1OC	Tgondii IFNg -75
COc1cc(NC(=O)NC2Cc3ccccc3C2)cc(OC)c1	none
COC(=O)C1=C(C)NC(C)=C(C(=O)OCCN(C)Cc2ccccc2)C1c1cccc([N+](=O)[O-])c1 (stereo not drawn)	none
Cc1c(C(=O)Cn2ccnc2)sc2ccc(Cl)cc12	none
Cc1ccc(C(=O)Nc2ccc3c(c2)CCC(=O)N3CC(C)C)c(C)c1	none
CC1(C)C(=O)OC(C(=O)c2ccc(Cl)cc2)C(C)(C)C1=O (stereo not drawn)	none
C[C@H]1CN([C@@H](C)CO)C(=O)Cc2cc(NC(=O)C3CCCCC3)ccc2O[C@H]1CN(C)Cc1ccc(Cl)c(Cl)c1	none
Cc1ccc2cc3cc(C(=O)N(CC(=O)NC4CCCC4)Cc4ccco4)sc3nc2c1	none
COc1cc(CNC(=O)C2(C)CCN(C(=O)COc3ccc(F)cc3)CC2)cc(OC)c1	none
CCCNC(=O)N1CC2(C1)CN(C(=O)c1ccccc1)[C@H](CO)c1[nH]c3cc(OC)ccc3c12	none
Nc1nc(Cl)nc2c1ncn2[C@@H]1O[C@H](CO)[C@@H](O)[C@@H]1F	Tgondii IFNg -73.9
CN1C(=O)c2cc(NC(=O)c3ccc(C(F)(F)F)cc3)ccc2OC[C@@H]2O[C@@H](CC(=O)NCc3ccc4c(c3)OCO4)CC[C@@H]21	Tgondii IFNg -82
CNC(=O)CCN(C)Cc1ccc(C(C)=O)cc1	none
CC(C)(C(=O)N1CCC(Nc2nc3c(c(=O)[nH]2)CCCC3)CC1)c1ccc(Cl)cc1	Tgondii IFNg -101.4
CCOc1ccc(-c2nc3c(s2)CN(S(=O)(=O)c2ccccc2Cl)CC3)cc1	Tgondii IFNg -88.5
COC(=O)c1cc(C)nc2c1c(=O)n(Cc1nc(-c3ccc(Cl)cc3)oc1C)c(=O)n2C	none
Cc1ccc(S(=O)(=O)Nc2c(C)ccc3nsnc23)cc1	none
Cc1ccc(NC(=O)c2ccoc2)cc1NCC#N	none
CCN1c2cc(C)ccc2-n2cccc2C12CCN(C(=O)NCc1ccco1)CC2	none
Cc1ccc(-c2nc(CCNC(=O)C(=O)Nc3c(C)cccc3C)cs2)cc1	none
COc1ccc(Cn2c(-c3ccncc3)n[nH]c2=O)cc1	none
NC(=O)c1cncc(N2CCC(CO)(Cc3ccccc3)CC2)n1	none
CC(C)(C)[S@](=O)N1Cc2cc(C(=O)NC3CCC3)nc(-c3cccc(Br)c3)c2[C@@H]1CCO	Tgondii IFNg -75
C[C@H](CO)N1C[C@H](C)[C@@H](CN(C)CC2CCCCC2)OCCCC[C@H](C)Oc2ccc(NS(C)(=O)=O)cc2C1=O	none
COc1ccc(-c2nc(CNS(=O)(=O)c3ccc(OC)cc3)c(C)o2)cc1	none
COc1ccc(NS(=O)(=O)c2ccc(NC(=O)c3cc4ccccc4o3)cc2)cc1	Tgondii IFNg -71
Cc1ccccc1-c1ccc([C@@H]2[C@H](CO)N3CCCCN(S(=O)(=O)Cc4ccccc4)C[C@@H]23)cc1	none
Cc1csc(C(Cc2ccsc2)NC(=O)C2CC(=O)Nc3ccccc32)n1 (stereo not drawn)	none
C[C@H](CO)N1C[C@H](C)[C@H](CN(C)C(=O)c2cc(-c3ccccc3)on2)OCc2cnnn2CCCC1=O	Tgondii IFNg -76
CCCNC(=O)N1CCC2(CC1)Nc1ccccc1-n1cccc12	none
COc1ccc(C)cc1-c1ccc(C(N)=O)cn1	none
NC(=O)N1CCO[C@]2(CCC[C@H]2COc2ccccn2)C1	none
O=C(C[C@@H]1C=C[C@@H](NC(=O)Nc2ccc3c(c2)OCO3)[C@@H](CO)O1)NCCCN1CCOCC1	none
CC(C)C(NC(=O)OC(C)(C)C)C(=O)NC(c1ccccc1)c1ccccc1 (stereo not drawn)	none
COC(=O)c1sc2ccccc2c1Cl	none
COc1ccc(-c2cn(CC[C@H]3CC[C@@H](NC(=O)c4cnccn4)[C@@H](CO)O3)nn2)cc1	none
Cc1ccc(N2CC3(CCN(C(=O)Cc4ccc(F)cc4)C3)CC2=O)cc1 (stereo not drawn)	Tgondii IFNg -113.1
CCN1C(=O)CCc2cc(NC(=O)c3ccc(F)cc3)ccc21	none
O=C(NCCc1ccncc1)c1cc(Br)ccc1O	Tgondii IFNg -76
CO[C@H]1CN(C)C(=O)c2cc(NC(=O)c3nc4ccccc4s3)ccc2OC[C@@H](C)NC[C@@H]1C	none
c1cncc(COC2CCN(Cc3ccc(-c4cccnc4)cc3)CC2)c1	none
Cc1n[nH]c(C)c1Cc1c(C(=O)O)noc1C	none
CO[C@@H]1CN(C)C(=O)c2cc(NC(=O)c3nc4ccccc4s3)ccc2OC[C@@H](C)NC[C@@H]1C	none
